Data published in the supplement of paper PMC10849652.
Of roughly 8,800 targets only a part is listed; those with a hit were picked by preference. About 0.5% of all pairs of compound and target were hits. Values without a mark were called inactive.

Tests used:
Assay in all cases: log2 fold change, soluble protein after heating vs DMSO (PISA); higher = thermal stabilisation; K562 lysate, 10 uM; active = over 0.2 and 3.5 SD of the protein, either way, in both replicates (recomputed)
erlotinib = compound: C#Cc1cccc(Nc2ncnc3cc(OCCOC)c(OCCOC)cc23)c1 [erlotinib]
How it was run: (§1)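 Quantification was by TMTpro 16plex LC-MS/MS with equalised channel sums, applied to the supernatant after 21,000xg for 90 min. Samples were crude K562 extract at 1 mg/mL protein in PBS pH 7.4 with 1 mM MgCl2, treated with 10 μM compound for 30 min, heated for 3 min across 48°C-58°C, pooled and brought to 0.5% NP-40 at 4°C. Values are log-two fold changes in thermal stability relative to solvent controls, from duplicates.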

[1] = compound: C/C(=N\NC(=O)C1=CC(=CC=C1)S(=O)(=O)N2CCOCC2)/C3=C(C=CC(=C3)Cl)O
How it was run: as §1

[2] = compound: C1=CC(=CC=C1C2=NC3=C(N2)C=C(C=C3)C(=O)N)OC4=CC=C(C=C4)Cl
How it was run: as §1

[3] = compound: C1=CC2=C(C=CC(=C2)/C=C\3/C(=O)NC(=NCC4=CC=CS4)S3)N=C1
How it was run: as §1

[4] = compound: C1=CC2=NC=CN=C2C=C1/C=C/3\C(=O)NC(=O)S3
How it was run: as §1

[5] = compound: C1=CC=C(C=C1)C2=NC(=C(N2)C3=CC=NC=C3)C4=CC(=C(C=C4)Cl)O
How it was run: as §1

[6] = compound: C1=CC=C2C(=C1)C3=NNC4=CC=CC(=C43)C2=O
How it was run: as §1

[7] = compound: C1CCN(C1)C(=O)NC2=CC=CC(=C2)NC3=NC=C(C(=N3)NCCC4=CN=CN4)Br
How it was run: as §1

[8] = compound: C1CN(CCC1(CC2=CC=C(C=C2)Cl)N)C3=NC=NC4=C3C=CN4
How it was run: as §1

IRAK-1-4 Inhibitor I = compound: C1COCCN1CCN2C3=CC=CC=C3N=C2NC(=O)C4=CC(=CC=C4)[N+](=O)[O-] [IRAK-1-4 Inhibitor I]
How it was run: as §1

Chain of UniProt O75367 (O75367 whole entry, looked up): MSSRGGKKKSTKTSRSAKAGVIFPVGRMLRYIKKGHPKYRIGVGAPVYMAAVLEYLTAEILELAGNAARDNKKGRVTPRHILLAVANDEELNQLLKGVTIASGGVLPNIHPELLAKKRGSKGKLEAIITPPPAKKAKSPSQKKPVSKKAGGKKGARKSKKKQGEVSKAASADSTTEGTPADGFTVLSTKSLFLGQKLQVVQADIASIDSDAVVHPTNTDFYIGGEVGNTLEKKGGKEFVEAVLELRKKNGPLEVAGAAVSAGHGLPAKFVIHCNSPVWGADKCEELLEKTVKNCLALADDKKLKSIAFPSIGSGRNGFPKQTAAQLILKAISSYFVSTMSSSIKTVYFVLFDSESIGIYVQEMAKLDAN
Chain of UniProt Q8N201 (Q8N201 whole entry, looked up): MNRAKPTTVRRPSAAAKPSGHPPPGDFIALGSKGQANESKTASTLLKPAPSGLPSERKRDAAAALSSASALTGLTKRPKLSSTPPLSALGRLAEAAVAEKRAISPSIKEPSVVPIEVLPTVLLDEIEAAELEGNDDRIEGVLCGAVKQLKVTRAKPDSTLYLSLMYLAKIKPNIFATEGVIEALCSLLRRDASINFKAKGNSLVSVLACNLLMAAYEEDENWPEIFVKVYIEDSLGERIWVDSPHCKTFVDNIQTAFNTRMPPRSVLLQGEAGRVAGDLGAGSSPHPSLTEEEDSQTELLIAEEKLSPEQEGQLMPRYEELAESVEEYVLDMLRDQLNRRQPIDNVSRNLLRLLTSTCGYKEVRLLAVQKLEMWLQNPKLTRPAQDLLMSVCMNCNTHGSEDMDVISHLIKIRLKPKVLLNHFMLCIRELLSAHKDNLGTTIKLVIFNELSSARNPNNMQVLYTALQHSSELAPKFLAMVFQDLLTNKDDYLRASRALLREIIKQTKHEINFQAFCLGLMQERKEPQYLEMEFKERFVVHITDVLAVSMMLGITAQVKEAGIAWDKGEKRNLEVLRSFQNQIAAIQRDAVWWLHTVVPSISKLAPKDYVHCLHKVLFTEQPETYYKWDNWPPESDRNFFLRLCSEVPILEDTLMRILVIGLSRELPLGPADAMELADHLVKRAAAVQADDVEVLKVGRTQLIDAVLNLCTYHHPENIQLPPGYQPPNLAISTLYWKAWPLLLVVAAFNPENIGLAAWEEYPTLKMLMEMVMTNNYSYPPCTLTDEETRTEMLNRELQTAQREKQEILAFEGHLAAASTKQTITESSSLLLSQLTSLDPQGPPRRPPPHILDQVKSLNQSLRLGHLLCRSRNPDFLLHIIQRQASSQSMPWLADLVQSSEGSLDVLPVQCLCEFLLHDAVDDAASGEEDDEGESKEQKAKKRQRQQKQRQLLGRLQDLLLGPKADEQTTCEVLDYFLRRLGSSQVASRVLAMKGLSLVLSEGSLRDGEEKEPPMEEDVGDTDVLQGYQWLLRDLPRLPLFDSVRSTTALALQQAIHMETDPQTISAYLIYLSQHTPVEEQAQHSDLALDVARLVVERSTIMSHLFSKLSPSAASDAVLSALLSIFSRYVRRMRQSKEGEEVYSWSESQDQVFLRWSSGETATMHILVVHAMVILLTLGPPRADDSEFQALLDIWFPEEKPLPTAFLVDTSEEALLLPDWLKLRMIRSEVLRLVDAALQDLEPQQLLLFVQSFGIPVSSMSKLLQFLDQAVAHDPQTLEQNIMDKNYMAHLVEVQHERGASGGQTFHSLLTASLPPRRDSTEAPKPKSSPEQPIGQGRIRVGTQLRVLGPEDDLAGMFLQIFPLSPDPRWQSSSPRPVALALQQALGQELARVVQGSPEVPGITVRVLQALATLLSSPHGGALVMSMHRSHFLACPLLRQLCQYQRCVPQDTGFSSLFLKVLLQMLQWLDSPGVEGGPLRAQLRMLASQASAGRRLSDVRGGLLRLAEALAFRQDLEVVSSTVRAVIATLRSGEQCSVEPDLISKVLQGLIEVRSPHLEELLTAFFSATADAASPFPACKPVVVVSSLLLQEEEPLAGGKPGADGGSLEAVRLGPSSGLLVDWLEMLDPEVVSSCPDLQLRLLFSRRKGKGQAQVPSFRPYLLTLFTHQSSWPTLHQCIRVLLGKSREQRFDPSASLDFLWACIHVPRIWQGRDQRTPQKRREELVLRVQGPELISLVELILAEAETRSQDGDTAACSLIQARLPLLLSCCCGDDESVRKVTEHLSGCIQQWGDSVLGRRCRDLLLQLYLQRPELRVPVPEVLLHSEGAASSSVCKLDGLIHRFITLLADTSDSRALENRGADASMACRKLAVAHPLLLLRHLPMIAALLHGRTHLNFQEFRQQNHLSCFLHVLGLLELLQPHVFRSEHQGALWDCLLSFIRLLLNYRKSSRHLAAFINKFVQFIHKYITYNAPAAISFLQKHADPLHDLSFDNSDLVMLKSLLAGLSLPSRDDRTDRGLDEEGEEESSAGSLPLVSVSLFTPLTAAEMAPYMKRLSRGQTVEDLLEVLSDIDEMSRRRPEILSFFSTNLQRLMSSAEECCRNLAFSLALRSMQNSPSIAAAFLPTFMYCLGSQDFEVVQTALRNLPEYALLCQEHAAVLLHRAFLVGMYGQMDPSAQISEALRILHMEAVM
Chain of UniProt Q9H6K1 (Q9H6K1 whole entry, looked up): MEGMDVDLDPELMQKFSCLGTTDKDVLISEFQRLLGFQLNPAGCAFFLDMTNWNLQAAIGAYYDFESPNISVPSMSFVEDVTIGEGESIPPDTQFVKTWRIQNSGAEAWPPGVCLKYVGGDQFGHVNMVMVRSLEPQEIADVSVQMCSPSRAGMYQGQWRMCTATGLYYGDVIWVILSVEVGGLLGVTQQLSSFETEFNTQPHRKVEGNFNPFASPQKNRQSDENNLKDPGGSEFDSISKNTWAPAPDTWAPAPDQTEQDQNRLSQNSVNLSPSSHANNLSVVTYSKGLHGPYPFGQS
Chain of UniProt P49840 (P49840 whole entry, looked up): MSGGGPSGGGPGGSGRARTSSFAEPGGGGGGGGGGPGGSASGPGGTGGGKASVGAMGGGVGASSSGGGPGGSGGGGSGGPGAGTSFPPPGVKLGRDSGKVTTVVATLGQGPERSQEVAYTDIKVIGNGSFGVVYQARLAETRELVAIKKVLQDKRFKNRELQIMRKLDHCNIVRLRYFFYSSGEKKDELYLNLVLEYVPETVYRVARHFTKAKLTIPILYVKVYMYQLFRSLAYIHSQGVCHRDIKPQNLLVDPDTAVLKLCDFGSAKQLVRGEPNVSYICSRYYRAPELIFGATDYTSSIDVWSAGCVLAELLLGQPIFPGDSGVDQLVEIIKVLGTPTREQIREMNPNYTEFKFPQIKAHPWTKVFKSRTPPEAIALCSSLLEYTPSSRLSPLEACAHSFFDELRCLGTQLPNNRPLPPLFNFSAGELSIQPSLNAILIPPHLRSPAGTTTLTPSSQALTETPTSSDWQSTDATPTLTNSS
Chain of UniProt P32780 (P32780 whole entry, looked up): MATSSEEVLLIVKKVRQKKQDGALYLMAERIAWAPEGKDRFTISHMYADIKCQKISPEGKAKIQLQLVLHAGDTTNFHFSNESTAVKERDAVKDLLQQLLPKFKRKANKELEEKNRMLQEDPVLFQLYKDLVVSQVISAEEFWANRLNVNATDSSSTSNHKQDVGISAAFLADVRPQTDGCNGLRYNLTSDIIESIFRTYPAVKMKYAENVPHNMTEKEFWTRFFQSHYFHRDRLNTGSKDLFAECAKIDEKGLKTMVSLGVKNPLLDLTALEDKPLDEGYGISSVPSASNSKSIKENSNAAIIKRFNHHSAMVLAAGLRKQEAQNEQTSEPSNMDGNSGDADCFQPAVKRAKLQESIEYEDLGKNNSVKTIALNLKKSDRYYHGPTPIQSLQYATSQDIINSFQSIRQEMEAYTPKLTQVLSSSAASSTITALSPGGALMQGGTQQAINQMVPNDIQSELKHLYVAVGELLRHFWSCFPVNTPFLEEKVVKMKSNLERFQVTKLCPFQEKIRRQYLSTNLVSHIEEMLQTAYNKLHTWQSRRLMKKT
Chain of UniProt Q7Z4Q2 (Q7Z4Q2 whole entry, looked up): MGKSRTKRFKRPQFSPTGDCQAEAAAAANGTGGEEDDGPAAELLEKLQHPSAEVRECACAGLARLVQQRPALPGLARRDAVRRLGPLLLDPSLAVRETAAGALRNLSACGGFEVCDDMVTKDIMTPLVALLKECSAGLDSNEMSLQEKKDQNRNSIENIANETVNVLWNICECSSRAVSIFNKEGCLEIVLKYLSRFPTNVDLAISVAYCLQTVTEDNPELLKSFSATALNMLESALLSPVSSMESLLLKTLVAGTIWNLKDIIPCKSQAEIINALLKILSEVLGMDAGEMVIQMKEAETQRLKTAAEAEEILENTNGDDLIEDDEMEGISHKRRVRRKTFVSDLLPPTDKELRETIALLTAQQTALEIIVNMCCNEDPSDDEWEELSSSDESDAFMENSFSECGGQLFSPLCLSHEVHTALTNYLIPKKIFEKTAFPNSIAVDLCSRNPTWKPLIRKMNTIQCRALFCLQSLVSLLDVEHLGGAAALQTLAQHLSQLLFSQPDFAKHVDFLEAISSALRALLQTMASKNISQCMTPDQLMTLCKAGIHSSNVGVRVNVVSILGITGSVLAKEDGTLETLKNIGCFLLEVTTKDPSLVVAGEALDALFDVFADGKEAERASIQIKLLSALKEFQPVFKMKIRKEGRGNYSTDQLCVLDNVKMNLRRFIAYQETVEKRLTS
Chain of UniProt Q6DN03 (Q6DN03 whole entry, looked up): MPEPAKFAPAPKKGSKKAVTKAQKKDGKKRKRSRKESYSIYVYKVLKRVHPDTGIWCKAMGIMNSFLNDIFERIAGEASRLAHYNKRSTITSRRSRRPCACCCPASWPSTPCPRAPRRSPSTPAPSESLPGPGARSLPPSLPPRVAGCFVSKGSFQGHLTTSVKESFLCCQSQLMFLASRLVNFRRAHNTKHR
Chain of UniProt Q01628 (Q01628 whole entry, looked up): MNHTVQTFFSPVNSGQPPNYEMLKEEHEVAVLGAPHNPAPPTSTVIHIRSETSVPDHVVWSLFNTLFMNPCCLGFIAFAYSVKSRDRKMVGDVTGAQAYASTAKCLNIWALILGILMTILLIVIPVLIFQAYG

Row | Target | log2 fold change (erlotinib) | log2 fold change [1] | log2 fold change [2] | log2 fold change [3] | log2 fold change [4] | log2 fold change [5] | log2 fold change [6] | log2 fold change [7] | log2 fold change [8] | log2 fold change (IRAK-1-4 Inhibitor I)
1 | IMMT (UniProt C9J406) | 0.077 | 0.041 | -0.028 | 0.001 | 0.043 | 0.028 | -0.032 | -0.222 | 0.325 | -0.016
2 | HTT (UniProt P42858) | 0.018 | -0.051 | -0.067 | 0.037 | 0.032 | -0.041 | -0.138 | -0.04 | -0.05 | -0.027
3 | GRK6 isoform 2 (UniProt P43250) | -0.014 | -0.126 | 0.015 | -0.009 | -0.046 | -0.063 | 0.284 | -0.161 | 0.108 | 0.053
4 | HNRNPAB isoform 3 (UniProt Q99729) | -0.032 | -0.214 | 0.017 | -0.007 | 0.002 | -0.001 | -0.012 | 0.003 | 0 | 0.009
5 | HNRNPD isoform 2 (UniProt Q14103) | -0.001 | -0.014 | -0.022 | -0.027 | 0.049 | 0.014 | -0.023 | 0.012 | -0.009 | 0.018
6 | HDLBP, A0A024R4E5 | 0.043 | 0.008 | 0.02 | -0.001 | -0.024 | -0.001 | -0.046 | -0.003 | 0.004 | -0.005
7 | KEAP1 (UniProt Q14145) | 0.048 | 0.006 | 0.018 | -0.005 | 0.014 | 0.015 | -0.006 | 0.038 | 0.018 | -0.006
8 | IMPDH2 (UniProt P12268) | 0.001 | -0.009 | -0.018 | -0.018 | -0.013 | -0.028 | -0.003 | 0.019 | -0.003 | 0.011
9 | HIST2H2BC (UniProt Q6DN03) | -0.036 | 0.144 | 0.001 | 0.006 | 0.061 | 0.007 | -0.012 | 0.043 | 0.04 | -0.028
10 | GLUL (UniProt P15104) | -0.003 | 0.032 | -0.002 | 0.029 | -0.03 | 0.005 | 0.007 | 0.013 | 0.017 | -0.017
11 | H2AFY (UniProt O75367) | 0.02 | -0.026 | 0.049 | 0.069 | 0.013 | 0.069 | 0.081 | -0.051 | -0.113 | 0.02
12 | HAUS3 (UniProt Q68CZ6) | 0.022 | 0.01 | -0.033 | 0.016 | -0.028 | 0.004 | -0.06 | -0.045 | 0.019 | 0.025
13 | INTS1 (UniProt Q8N201) | 0.016 | 0.063 | 0.013 | -0.071 | -0.017 | 0.027 | -0.097 | -0.01 | 0.025 | 0.016
14 | GSK3A (UniProt P49840) | -0.029 | -0.103 | -0.034 | 0.069 | 0.066 | 0.295 | 0.182 | 0.163 | 0.018 | -0.014
15 | GTF2H1 (UniProt P32780) | 0.044 | 0.008 | 0.012 | -0.032 | -0.011 | 0.003 | -0.013 | 0.029 | -0.005 | -0.019
16 | GSTM2 (UniProt P28161) | -0.083 | 0.041 | -0.038 | -0.007 | 0.079 | -0.008 | -0.012 | -0.021 | -0.054 | 0.037
17 | GTF3C3 (UniProt Q9Y5Q9) | 0.016 | 0.013 | -0.013 | 0.025 | 0 | -0.005 | -0.065 | 0 | 0.031 | -0.001
18 | ILRUN (UniProt Q9H6K1) | -0.004 | 0.056 | 0.004 | -0.018 | 0.016 | 0.018 | 0.011 | 0.006 | 0.033 | 0.02
19 | GOLGA1 (UniProt Q92805) | 0.029 | 0.09 | -0.002 | -0.004 | 0.021 | 0 | 0.124 | 0.018 | 0.038 | 0.017
20 | HMGB2 (UniProt P26583) | -0.007 | 0.039 | 0.007 | 0.008 | -0.017 | 0.046 | 0.013 | 0.014 | -0.008 | -0.026
21 | GRK2 (UniProt P25098) | 0.023 | 0.028 | 0.015 | 0.115 | -0.005 | -0.025 | -0.098 | -0.026 | 0.536 (active) | -0.002
22 | GPA33 (UniProt Q99795) | -0.014 | 0.082 | -0.002 | -0.091 | -0.032 | -0.05 | -0.151 | 0.001 | 0.046 | 0.024
23 | IL18R1 (UniProt Q13478) | -0.029 | -0.493 | -0.136 | 0.147 | 0.041 | 0.152 | 0.079 | -0.155 | 0.058 | -0.043
24 | HNRNPLL (UniProt Q8WVV9) | 0.007 | 0 | 0.011 | 0.009 | -0.017 | -0.019 | -0.035 | 0.006 | -0.009 | -0.026
25 | HEATR3 (UniProt Q7Z4Q2) | 0.002 | 0.029 | -0.064 | -0.015 | 0.02 | -0.022 | -0.052 | -0.002 | 0.006 | -0.001
26 | KDM1A (UniProt O60341) | -0.005 | 0.106 | 0.021 | 0 | -0.006 | -0.019 | -0.071 | -0.019 | -0.009 | -0.003
27 | IMPDH1 isoform 6 (UniProt P20839) | 0.018 | 0.036 | -0.031 | 0.009 | -0.001 | -0.001 | 0.017 | 0.028 | 0.032 | 0.003
28 | IFITM3 (UniProt Q01628) | -0.136 | -0.11 | 0.062 | 0.004 | -0.094 | -0.122 | 0.084 | -0.095 | -0.069 | -0.026
29 | IRF2BPL (UniProt Q9H1B7) | 0.024 | 0.102 | 0.037 | 0.022 | -0.034 | 0.002 | -0.008 | -0.002 | 0.027 | -0.027
30 | HERC2 (UniProt O95714) | 0.014 | 0.174 | 0.115 | 0.007 | 0.01 | 0.042 | -0.061 | -0.016 | -0.001 | -0.033
